From PubChem BioAssay (NCI)
The panel holds about 79,000 compounds, 15% with a hit somewhere; the sample as a whole holds those more often. A number with no mark means an inactive call. Activity calls are given as the source filed them. Cut-off read from the data, not from the text of the source: active = growth inhibition above about 70%; inactive = the rest.

Experiments:
[1] = NCI Yeast Anticancer Drug Screen. Data for the rad50 strain (AID 155);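 note: 0% = growth of vehicle-only cultures of the same strain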; conditions: S. cerevisiae rad50 strain growth inhibition; at 50.0 µM; hits give high values
Method in brief: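 Relative growth inhibition (compound vs vehicle) was measured in yeast with a defined repair-gene alteration.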

[2] = NCI Yeast Anticancer Drug Screen. Data for the mec2-1 strain (AID 157); conditions: S. cerevisiae mec2-1 strain, at 50.0 µM, hits give high values
Method in brief: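 Mutant yeast (mec2-1) grown with compound; growth inhibition relative to vehicle control reported.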

[3] = NCI Yeast Anticancer Drug Screen. Data for the sgs1 mgt1 strain (AID 161);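 note: 0% = growth of cultures given vehicle only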; conditions: S. cerevisiae sgs1 mgt1 strain, at 50.0 µM, hits give high values
Method in brief: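 Growth of a repair-deficient yeast mutant was monitored after compound treatment and expressed as inhibition relative to vehicle-treated cultures.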

[4] = NCI Yeast Anticancer Drug Screen. Data for the cln2 rad14 strain (AID 165);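 note: 0% = growth equal to vehicle treated cultures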; conditions: S. cerevisiae cln2 rad14 strain, at 50.0 µM, hits give high values
Method in brief: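 Readout is yeast growth inhibition versus vehicle-treated controls, using a strain with cln2 and rad14 alterations exposed to compound.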

[5] = NCI Yeast Anticancer Drug Screen. Data for the bub3 strain (AID 167); conditions: S. cerevisiae bub3 mutant strain, at 50.0 µM, hits give high values
Method in brief: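 Screening used yeast with an engineered genetic alteration affecting cell cycle control. Compound-exposed cultures were compared with vehicle cultures, and reduced growth was taken as inhibition.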

[6] = NCI Yeast Anticancer Drug Screen. Data for the mlh1 rad18 strain (AID 175); conditions: S. cerevisiae mlh1 rad18 strain growth inhibition; at 50.0 µM; hits give high values
Method in brief: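 Genetically defined yeast (DNA repair-deficient) exposed to compounds; growth inhibition determined relative to vehicle.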

| Structure (SMILES) | growth inhibition [1] | growth inhibition [2] | growth inhibition [3] | growth inhibition [4] | growth inhibition [5] | growth inhibition [6] |
| --- | --- | --- | --- | --- | --- | --- |
| CCCCCC(CSCC)C(=O)/C=C/c1ccccc1 (stereo unspecified) | 8.3% | 1.4% | -7% | -1.55% | 18.6% | 5.6% |
| Clc1nc2ccccc2c2ccccc12 | 36.5% | -3.6% | -4% | 29.5% | -13.2% | 4.5% |
| O=C1c2cc([N+](=O)[O-])ccc2-c2c(F)cccc21 | 5.5% | 8.25% | -1% | -32% | 10.2% | 4.1% |
| COc1ccc(NC(=O)CCC(=O)CC(=O)c2ccc(C)cc2)cc1 | -18.6% | 31.1% | 39.6% | -23.4% | 17.9% | 36.2% |
| Cc1ccc(NC(=O)c2ccc(Cl)cc2)cc1Cl | 18.9% | 1.35% | 2.95% | -9.65% | 13.8% | -2.3% |
| CCN(CC)C(COC(=O)Nc1ccccc1)COC(=O)Nc1ccccc1 | 1.85% | -2.3% | 0.6% | -13.8% | -18.9% | 3.05% |
| C/C(CC1CCCCC1)=N\NC(N)=O | 0.25% | 1.35% | -5.8% | 13.2% | -10.9% | -27.1% |
| O=C1CCC(=O)O1 | -8.6% | 17% | -11.7% | 6.45% | 3.95% | -51.9% |
| CC(C)CC(CCl)Cc1nc2ccccc2[nH]1 (stereo unspecified) | 13.1% | 4.05% | 39.8% | 14.9% | 33.6% | 27.5% |
| CC(C)=CCNc1ncnc2c1ncn2CCC#N | -24.1% | -6.55% | -16.9% | 5.1% | -35.8% | -21.4% |
| Cc1ccccc1C(N)=O | 23.7% | 3.6% | 11.2% | -12.6% | 12.8% | 26.5% |
| CCCCNC(=O)NC1CC(OC2CC(O)(C(C)=O)Cc3c(O)c4c(c(O)c32)C(=O)c2c(OC)cccc2C4=O)OC(C)C1O (stereo unspecified) | 30.2% | 14.9% | 22.9% | 0.8% | 1.25% | 29.9% |
| CCCCOC(=O)C1(C(=O)OCCCC)CC1 | 14.8% | -7.6% | 1.3% | 1.6% | -3.75% | 3.55% |
| O=C(O)CCn1ccc2ccccc21 | 3.65% | -0.55% | 4.8% | 5.9% | 3.1% | 1.6% |
| CNCc1ccccc1[N+](=O)[O-] | 6.75% | -3.95% | -3.9% | -9.95% | 3.7% | -0.3% |
| CCOc1ccc(C(C)c2cc3c(cc2OC)OCO3)cc1 (stereo unspecified) | 20.7% | 2.3% | 20.8% | -1.55% | 27.5% | 11.8% |
| FC(F)(F)c1cccc(C=NC23CC4CC(CC(C4)C2)C3)c1 | -16.4% | -14.6% | -2.05% | 10.4% | -30% | 8.75% |
| CC(=O)Oc1ccc(C(=O)c2ccc(OC(C)=O)cc2)cc1 | -7.5% | -16.6% | 6.25% | -22.4% | -4.45% | 22.2% |
| Cc1nc(CCCCCCCC(=O)O)ccc1O | 6.25% | 7.25% | -10.6% | -9.35% | 0.85% | 7.3% |
| CC(c1ccccc1)C1(C)NC(=O)NC1=O (stereo unspecified) | -12.4% | -24.7% | -2.1% | -4.1% | 6.55% | -10.1% |
| COCCNC(=O)C(C)O (stereo unspecified) | 1.7% | 3.95% | -4.9% | 19.2% | 17.1% | 6.15% |

| Structure (SMILES) | growth inhibition [1] | growth inhibition [2] | growth inhibition [3] | growth inhibition [4] | growth inhibition [5] | growth inhibition [6] |
| --- | --- | --- | --- | --- | --- | --- |
| IC1CCC2OC1CCC2I (stereo unspecified) | 2.8% | 1.75% | -3.85% | -8.35% | -5.05% | 11.8% |
| Cc1ccc(C2CC(c3ccc([N+](=O)[O-])cc3)=Nc3ccccc3S2)cc1 (stereo unspecified) | 6.4% | -1.75% | 15.1% | 14.7% | 20.5% | 8.6% |
| N#C/C(=C\c1ccccc1)c1ccc(F)cc1F | 33.2% | 30.6% | 6.15% | 6.55% | 6.55% | 9.7% |
| Cc1ccc(Cc2cc(=O)[nH]c(=O)[nH]2)cc1 | 0.2% | -8.25% | -13.2% | -76.5% | 2.7% | 5.4% |
| OCC(O)C1OC2CC1Nc1ccccc1N2 (stereo unspecified) | -30.6% | -21.3% | 9.6% | 17.3% | -15.1% | -12.7% |
| CC(=O)C(C)CO (stereo unspecified) | 14.2% | -21.1% | 5.5% | 8.55% | 9.2% | 13.7% |
| CC(C)=CCOc1ccc(-c2coc3cc4c(c(O)c3c2=O)C=CC(C)(C)O4)cc1 | 15.7% | 3.1% | 15.9% | 13.3% | 24% | 26.8% |
| C=CCOc1cc2c(cc1C(C)c1ccc(OC)cc1)OCO2 (stereo unspecified) | 12.3% | 0.75% | 5.95% | -10.3% | 14.5% | -0.6% |
| ClCCn1nc2c(c1-c1ccccc1)CCc1ccccc1-2 | -8% | -1.05% | -10.4% | -19.4% | 11.1% | -2.85% |
| Nc1nc(N)c2c(Cl)c(CNc3ccc(C(=O)NC(CC(=O)O)CC(=O)O)cc3)ccc2n1 | 19% | 9.65% | 22.2% | -1.35% | -4.05% | 14.4% |
| CC(C)CCCC(C)C1CCC2C3CCC4CC(N5CCCCC5)CCC4(C)C3CCC12C (stereo unspecified) | 5.5% | -9.6% | -16.1% | -20.8% | 4.55% | 17.1% |
| OC1CC/C=C\CC/C=C/CCC1O (stereo unspecified) | -5.75% | 6.45% | 0.5% | 24.1% | 3.8% | 0.55% |
| CN(NC(=O)/C(=C\c1ccccc1Cl)NC(=O)c1ccccc1)c1cn[nH]c(=O)c1Cl | -13.2% | -11.8% | -16.4% | 9.1% | -3.75% | -6.85% |
| O=C(N/N=C/c1ccc(Cl)cc1Cl)C(O)(c1ccccc1)c1ccccc1 | 17.4% | 16.1% | 10.2% | 22.9% | 10.7% | 19.3% |
| c1ccc(Cc2ncc(-c3ccccc3)cc2-c2ccccc2)cc1 | -19.4% | -14.8% | 3.1% | 3.65% | 7.3% | 4.2% |
| OC(CCc1ccco1)CCc1ccco1 | 19.9% | 6.6% | 11.5% | 1.4% | 10.7% | 14.1% |
| COc1cccc(OC)c1OCC1CO1 (stereo unspecified) | 6.95% | 9.8% | 0.2% | -14.4% | 2.3% | 9.95% |
| CCCCCCCCCCCCc1c2ccccc2cc2ccccc12 | 3.55% | -3.8% | -4.7% | -11.4% | 25.1% | 9.5% |
| O=C1NC(=O)C2(CCCCCC2)N1 | -23.9% | -23.9% | 10.1% | -0.65% | -4.1% | -26.7% |
| Cc1ccc(CNC2=C(Cl)C(=O)c3ccccc3C2=O)cc1C | 96.9% (active) | 98.2% (active) | 97.2% (active) | 97.2% (active) | 98% (active) | 97.2% (active) |
